# Measured values published in PubChem BioAssay (NCI).
# This is part of a sample that, as a whole, favours compounds with a hit. Of some 83,000 tested, about 20% had one in any assay.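 Activity criterion: percent growth below 10, measured after cells in 96-well plates were exposed to a single compound concentration for 48 hours.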 Unmarked numbers belong to inactive results. Calls of active or inactive are those of the source.
# What was measured:
# Assay in all cases: NCI-60 one-dose screen, 48 h (100 = growth as untreated, 0 = no growth, -100 = all killed)
# Settings in all cases: 10 µM
# NCI-H23 lung = tested on: NCI-H23 lung
# NCI-H226 lung = tested on: NCI-H226 lung
# HOP-62 NSCLC = tested on: HOP-62 NSCLC
# NCI-H460 lung = tested on: NCI-H460 lung
# HOP-92 NSCLC = tested on: HOP-92 NSCLC
# NCI-H522 lung = tested on: NCI-H522 lung
# A549/ATCC NSCLC = tested on: A549/ATCC NSCLC
# 786-0 renal = tested on: 786-0 renal
# COLO 205 colon = tested on: COLO 205 colon
# DU-145 prostate = tested on: DU-145 prostate
# K-562 leukemia = tested on: K-562 leukemia
# MDA-MB-231 breast = tested on: MDA-MB-231 breast
# RXF 393 renal = tested on: RXF 393 renal
# SF-268 CNS = tested on: SF-268 CNS
# SF-295 CNS = tested on: SF-295 CNS
# UACC-257 melanoma = tested on: UACC-257 melanoma
# M14 melanoma = tested on: M14 melanoma
# MALME-3M melanoma = tested on: MALME-3M melanoma
# SF-539 CNS = tested on: SF-539 CNS
SMILES,growth (NCI-H23 lung),growth (NCI-H226 lung),growth (HOP-62 NSCLC),growth (NCI-H460 lung),growth (HOP-92 NSCLC),growth (NCI-H522 lung),growth (A549/ATCC NSCLC),growth (786-0 renal),growth (COLO 205 colon),growth (DU-145 prostate),growth (K-562 leukemia),growth (MDA-MB-231 breast),growth (RXF 393 renal),growth (SF-268 CNS),growth (SF-295 CNS),growth (UACC-257 melanoma),growth (M14 melanoma),growth (MALME-3M melanoma),growth (SF-539 CNS)
OC(CCN1CCCC1)(c1ccccc1)C1CCCCC1 (configuration not stated),103%,94.3%,120%,110%,115%,102%,104%,100%,117%,108%,117%,104%,103%,95.9%,100%,109%,99.6%,,
CN(C)CCOc1ccccc1NC1=C(Cl)C(=O)C(Nc2ccccc2OCCN(C)C)=C(Cl)C1=O,64.1%,93.9%,110%,99.2%,59.9%,-53.3% (active),84.7%,74.8%,,84.7%,-12.6% (active),53.1%,68.5%,86%,103%,85.2%,92.9%,64.7%,101%
Cc1ccc(C(C)C)c(O)c1NC(=O)OC(C)C,96.2%,99.4%,91.6%,102%,75.7%,84.8%,104%,92.3%,99.6%,107%,114%,106%,108%,93.8%,101%,91.7%,96.6%,,
CCN(CC)CCOc1ccc2c(c1O)C(=O)c1ccccc1C2=O,82.4%,86.2%,73.3%,84.5%,75.3%,82.6%,78.6%,80.1%,,95.4%,71.6%,82.8%,77.7%,90.1%,91.5%,94.7%,92%,109%,91.9%
CCn1cc(C(=O)O)c(=O)c2cc(F)c(N3CCNCC3)cc21,108%,92.3%,108%,104%,115%,104%,103%,108%,102%,106%,96.6%,100%,118%,103%,93%,106%,117%,,
Cc1ccc(NCCNCC(C)(C)O)c2c(=O)c3ccc(Cl)cc3sc12,52%,76.6%,80.1%,-73.7% (active),21%,49.4%,-42.9% (active),54%,,5.67% (active),-63.1% (active),-36.9% (active),24.2%,39.4%,74.1%,78.5%,-78.7% (active),-71.8% (active),69.8%
Cc1c(C(N)=O)sc2c1c(=O)n(Cc1ccccc1)c1nnc(-c3ccc(Br)cc3)n21,39%,26.6%,37.7%,4.4% (active),43.4%,47.9%,10.1%,-15.5% (active),16.8%,31.7%,,18.8%,15.9%,29.4%,15.8%,-0.619% (active),-22.5% (active),,13.1%
COc1cc2c(cc1OC)C(C(CCCCCC(CCC(C)C)C1NCCc3cc(OC)c(OC)cc31)CCC(C)C)NCC2 (configuration not stated),-87.4% (active),-75.6% (active),-96.7% (active),-80.3% (active),-90.4% (active),-95.4% (active),-92.9% (active),-97.8% (active),-94.5% (active),-100% (active),13.6%,-81.9% (active),,-95.7% (active),-77.5% (active),-92.5% (active),-93.6% (active),,-97.4% (active)
O=C(CC(CC(=O)c1ccccc1)c1ccccc1O)c1ccccc1,92.8%,87.8%,85.8%,93%,88.9%,89.3%,93%,96.5%,,103%,89.4%,90.4%,107%,89.8%,99.9%,98.4%,92.8%,91.8%,99.1%
CN(C)CCN(Cc1ccccc1)c1ccc2ccccc2n1,97.6%,111%,88.4%,96.9%,75.6%,96.7%,95.6%,93.9%,,107%,93.4%,87.2%,105%,103%,88.5%,98%,91.3%,96.5%,106%
CCCN(CCC)C(=O)[C@H](CC)[C@@H]1CC[C@@H](C)[C@@H]([C@H](C)[C@@H](O)[C@@H](C)C(=O)[C@H](CC)C2O[C@]3(C=C[C@@H](O)[C@]4(CC[C@@](C)([C@H]5CC[C@](O)(CC)[C@H](C)O5)O4)O3)[C@H](C)C[C@@H]2C)O1 (some centres not stated),-9.41% (active),-2.4% (active),14.2%,1.15% (active),-21.1% (active),-11.1% (active),,15.8%,-64.2% (active),31.5%,10.4%,-40.3% (active),-6.32% (active),24.5%,-5.79% (active),8.4% (active),13.9%,-13.3% (active),8.44% (active)
COc1ccc(/C=c2\sc3n(c2=O)C(c2cc(OC)c(OC)c(OC)c2)C=C(c2ccc(OC)c(OC)c2)N=3)cc1OC (configuration not stated),103%,108%,103%,107%,63.3%,58.1%,100%,78.1%,97.3%,112%,89.9%,85.5%,105%,91.1%,115%,88.9%,100%,,
CCOc1ccccc1/C=N/N1CCCCCC1,89.3%,88.2%,97.3%,107%,86.9%,102%,117%,119%,,111%,,96.3%,99.9%,93.7%,83.8%,115%,107%,,109%
O=C1/C(=C/c2ccc3c(c2)OCO3)SC(=S)N1C1c2ccccc2Oc2ccccc21,89.8%,97.9%,98.3%,107%,90.7%,95.8%,,97.6%,99.7%,99.7%,99.5%,96%,103%,98.1%,97.8%,112%,93.5%,80.1%,94.3%
CS(=O)(=O)c1nccc(-c2c(-c3cccc(OCc4ccccc4)c3)nc3sccn23)n1,53.6%,50.8%,92.9%,103%,51.8%,5.91% (active),106%,86.3%,,-59.6% (active),47.1%,61.4%,90.7%,97%,101%,27.8%,72.3%,58.7%,90%
C/C(=N\O)c1ccc(NC(=O)CSc2nnc(-c3ccccc3)n2-c2ccccc2)cc1,76.6%,72.4%,64.7%,66.7%,30.1%,-34.7% (active),81.9%,80.5%,,90.6%,95.8%,67.9%,99.9%,99.8%,92.2%,94.5%,91.8%,82.9%,52.6%
CCN(CC)CCCC(C)Nc1c2ccc(Cl)cc2nc2ccc(OC)cc12 (configuration not stated),44.7%,36.7%,3.18% (active),2.49% (active),27.7%,21.1%,17.1%,25.6%,-71.9% (active),16.1%,0.665% (active),19.8%,-16.1% (active),30.4%,26.8%,-89.3% (active),-73.1% (active),,
